GLP1R inv ag – inverse agonists of human GLP-1 receptor | P43220 | HEK293 GLP-1R CRE-luciferase, luminescence, 24 h; GLP-1R form is constitutively active | Potency, µM (doses to about 38.3 µM), for inactives: at the top dose activity change, negative = inhibition, hits mostly inhibitors | 410,000 compounds, 1.6% hits | AID 624417; note: % is set by controls: 0 for no effect and ±100 for the full control effect; nearly all actives have a fitted effect of over 55% in size
Target sequence (P43220 whole entry, looked up): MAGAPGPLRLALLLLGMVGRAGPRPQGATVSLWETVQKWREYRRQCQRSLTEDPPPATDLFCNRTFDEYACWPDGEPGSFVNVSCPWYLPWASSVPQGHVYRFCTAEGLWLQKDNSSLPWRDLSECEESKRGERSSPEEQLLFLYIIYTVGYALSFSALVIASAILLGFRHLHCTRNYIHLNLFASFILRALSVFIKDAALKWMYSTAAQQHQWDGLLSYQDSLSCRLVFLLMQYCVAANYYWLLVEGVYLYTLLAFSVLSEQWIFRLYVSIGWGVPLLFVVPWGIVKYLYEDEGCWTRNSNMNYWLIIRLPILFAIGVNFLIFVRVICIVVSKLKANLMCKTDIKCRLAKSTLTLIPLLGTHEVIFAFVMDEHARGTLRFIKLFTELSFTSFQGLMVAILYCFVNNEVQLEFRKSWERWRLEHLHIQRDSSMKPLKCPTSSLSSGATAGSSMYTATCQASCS
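Assay principle: reduced luminescence from a cAMP-responsive reporter in HEK293 cells co-expressing a constitutively active GLP-1R. Conditions: 24 hr compound incubation, 37 deg C, 5% CO2.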
RORgamma inh – ROR gamma (mouse) transcription inhibition; Drosophila S2 Gal4-RORgamma UAS-luciferase reporter, 20 h; Potency, µM (series often up to 53.6 µM), for inactives: top-dose activity change, negative = inhibition, usual class: inhibitors; 310,000 compounds, 5.4% hits; AID 2551; note: % is set by controls: 0 for no effect and ±100 for the full control effect; nearly all actives have a fitted effect of over 60% in size
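Luciferase reporter read in Schneider cells carrying Gal4-RORγ (mouse) and UAS-Photinus luciferase; cells given compound 1 h before 700 uM copper sulfate induction, then incubated 20 h at ambient temperature.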
GLP-1R agonist – GLP-1 receptor (human) agonism; P43220; HEK293 GLP-1R CRE-luciferase, luminescence, 4-6 h; cells express a hypersensitive GLP-1R form; Potency, µM (top dose mostly 45.6 µM), for the others: top-dose activation, actives largely listed as activators; 380,000 compounds, 0.007% hits; AID 624172; note: % of control where 0% means no effect
Gal4-VP16 FLuc – inhibits Gal4-VP16 luciferase reporter, ROR gamma counter-screen. Drosophila S2 Gal4-VP16 UAS-luciferase, luminescence, 20 h. Potency, µM (top dose mostly 53.6 µM), without a hit: at the top dose activity, negative = inhibition, actives largely listed as inhibitors. 310,000 compounds, 3.5% hits. AID 2546;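 note: Gal4-VP16 expression switched on by copper sulfate through the metallothionein promoter; % is set by controls: 0 for no effect and ±100 for the full control effect; nearly all actives have a fitted effect of over 50% in size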
GLP1R cytotox – cytotoxicity counter-screen for GLP-1 receptor inverse agonists | HEK293 cAMP-luciferase reporter cells, luminescence, 24 h | 410,000 compounds, 0.13% hits | Potency, µM (top dose mostly 38.3 µM), inactives show top-dose activity change, negative = inhibition, usual class: inhibitors | AID 624418;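 note: loss of luciferase light is scored as toxicity; % is set by controls: 0 for no effect and ±100 for the full control effect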
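Cells in DMEM/10% Nu serum/1% pen-strep, 1536-well format. Pre-incubated 12 h, dosed with 23 nL compound, incubated a further 24 h. Luciferase detection, 12 min at room temp, luminescence.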
An asterisk follows results filed as active; i = inactive; ? = inconclusive; nt = no result given; [ ] = another dose, or the depositor's remark. Rows were chosen to be rich in hits. Some 5.9% of all compounds tested hit in one or more screens of this group. Calls come from the whole dose curve; as a rule, active = well fitted curve in the direction sought with a large enough effect; inconclusive = small, poorly fitted or top-dose-only effect, or another doubt; inactive = no such curve, though single readings can be large; an effect the other way counts as inactive or inconclusive. Potency is the fitted concentration of half-maximal effect.

SMILES	GLP1R inv ag	RORgamma inh	GLP-1R agonist	Gal4-VP16 FLuc	GLP1R cytotox
O=[N+]([O-])c1ccc(/C=N/n2c(COc3ccccc3)n[nH]c2=S)cc1	12%	7.1µM*	1%	-26%	-1%
CCOC(=O)c1c(-c2ccccc2)oc2ccc(OC)cc12	?	0%	11%	18%	31%
Cc1ccc2[nH]c(=O)c3cc(C(=O)N4CCN(c5ccccc5)CC4)sc3c2c1	0%	nt	-2%	nt	4%
COc1cc(/C=N/NC(=S)N/N=C/c2cc(OC)c(OC)c(OC)c2)cc(OC)c1OC	42%	?	9%	4µM*	?
Fc1ccccc1-c1csc(=Nc2cccnc2)n1CC1CCCO1 (stereo not drawn)	?	?	9%	7.1µM*	9%
CC1CCN(C(=S)c2ccc(N(C)C)cc2)CC1	?	13µM*	14%	-26%	2%
C/C(=N\NC(=O)c1cc(C2CC2)nc2ccccc12)c1ccc(O)cc1O	?	16µM*	-6%	18µM*	9%
COc1cccc(-c2nnc3n2N=C(c2ccc(OC)cc2OC)CS3)c1	nt	?	nt	7.9µM*	nt
CCOc1ccccc1NC(=O)c1nn(C)c2c1CSc1ccccc1-2	-10%	nt	nt	nt	1%
CCOC(=O)c1c(-c2ccccc2)oc2ccc(OCC)cc12	10µM*	2%	32%	3%	4%
COC(=O)c1ccc(NC(=S)N2CCN(Cc3ccccc3)CC2)cc1	0%	3%	-11%	?	-5%
COc1ccc(-n2c3c(cc(C(=O)NNc4ccccc4C)c2=O)C(=O)CC(C)(C)C3)cc1	?	-23%	11%	-10%	8%
O=C(Nc1ccc(N2CCN(C(=O)c3ccccc3)CC2)cc1)c1cccs1	-18%	?	4%	-15%	-20%
Cn1c(=O)c(=O)n(C)c2cc(N3CCCC3)c(NC(=O)c3ccccc3Cl)cc21	10%	nt	nt	nt	-6%
CC(C)c1ccc(CN(Cc2ccco2)c2cnc(S(C)(=O)=O)nc2C(=O)Nc2ccccc2)cc1	5µM*	nt	nt	nt	0%
O=C(NC1=C(NC2CCS(=O)(=O)C2)C(=O)c2ccccc2C1=O)c1ccccc1 (stereo not drawn)	?	13µM*	-6%	?	?
COc1ccc(OC)c(NC(=O)CSc2nc(=O)n(CCN(C)C)c3c2CCC3)c1	4%	nt	nt	nt	0%
CCCCNC(=O)Cn1c2c(c(-c3ccccc3Cl)cc1=O)CCC2	-29%	1%	-4%	16%	-1%
CCCc1nn2c(=O)cc(COC(=O)c3ccccc3NC(=O)c3cccs3)nc2s1	14%	nt	nt	nt	0%
CCN(C(=O)c1cnc(N2CCN(c3ncccn3)CC2)c2ccccc12)c1cccc(Cl)c1	10µM*	2%	-4%	3%	-19%
Cc1ccc2sc(N3CCN(C(=O)C4=COCCO4)CC3)nc2c1C	9%	nt	10%	nt	3%
COCCn1c(=S)[nH]c2cc(C(=O)N3CCCC(C)C3)ccc2c1=O (stereo not drawn)	2%	?	2%	?	-6%
COc1cccc(Cn2c(CNC(=O)Cc3cccc(C)c3)nc3cccnc32)c1	-5%	nt	nt	nt	-7%
CN(C)c1ccc(N=Nc2nc3ccccc3n2C)cc1	?	0.4µM*	-9%	1.3µM*	5µM*
CC1CCN(c2nc(-c3ccncc3)nc3ccccc23)CC1	6.3µM*	11µM*	3%	?	9%
SMILES	GLP1R inv ag	RORgamma inh	GLP-1R agonist	Gal4-VP16 FLuc	GLP1R cytotox
Cc1cc(C(=O)N=Nc2c(O)n(C(C)C)c3ccccc23)n[nH]1	18%	11µM*	16%	?	-20%
CC(=O)NNC(=S)NC(=O)c1cccc([N+](=O)[O-])c1	19%	-5%[10 µM]	0%	-69%	12%
CN(Cc1ccco1)c1nc(-c2ccccc2C(F)(F)F)nc2ccccc12	nt	30%	nt	7%	nt
CCOC(=O)/C(=N\Nc1ccccc1Cl)N(C)C1CCCCC1	8.9µM*	16%	16%	-7%	7%
CC(C)NC(=O)Cn1ncn2c(cc3cc(F)ccc32)c1=O	4%	nt	nt	nt	2%
Cn1cccc1Cc1nnc(SCC(=O)Nc2nccs2)n1C	-1%	-14%	1%	-2%	-8%
CCS/C(N)=N/N=C/c1cc(C)ccc1O	?	0.71µM*	-35%	2µM*	?
Cc1ccc(C2CC(=O)n3nc(-c4ccc(F)cc4)nc3S2)cc1 (stereo not drawn)	0%	nt	nt	nt	-5%
COc1cccc(/C=N/NC(=O)c2c(C)nc3ccc(Br)cn23)c1O	?	2.5µM*	9%	2.5µM*	?
CCOCC	nt	-5%	nt	-7%	nt
S=c1[nH]nc([C@@H]2C[C@H]2c2ccccc2)n1-c1ccccc1	11%	2.8µM*	-3%	4µM*	-2%[1.53 µM]
Cc1ccsc1/C=N/n1c(-c2cc(-c3ccccc3)n[nH]2)n[nH]c1=S	143%	2.8µM*	23%	?	0%
CSCCC(N)C(=O)O (stereo not drawn)	nt	1%	-1%	-2%	nt
CC1CCN(C(=S)NC(=O)c2cccc([N+](=O)[O-])c2)CC1	6%	0.71µM*	-1%	0.63µM*	-15%
Cc1ccc(-n2[nH]c(=O)c3cccnc32)cc1	-4%	21%	-2%	5%	4%
O=C(CSc1ccc(-c2ccccn2)nn1)c1ccc([N+](=O)[O-])cc1	13%	4.5µM*	16%	?	-2%
Cn1cccc1Cc1nnc(SCC(=O)Nc2nccs2)n1CCc1ccccc1	-17%	18µM*	7%	?	3%
O=C(Cc1cccc2ccccc12)Nc1nnc(-c2cccc([N+](=O)[O-])c2)s1	4%	-17%	4%	2%	0%
CS(=O)(=O)c1ccc2nnn(OCC(=O)Nc3ccc(Br)cc3Br)c2c1	10µM*	-29%	4%	19%	-6%
CC(=O)c1ccc(NC(=O)c2onc(C)c2Cl)cc1	?	10%	-3%	-15%	-4%

Source: PubChem BioAssay
